Assay results published in PubChem BioAssay (Tox21).
Where “and” joins values, the source holds several entries; their conditions need not be identical. Identical values can stand only once. Records with an inconclusive call do not appear. Where a call stands in place of a potency, no number is given. Some compounds were tested as several samples or in several runs, with calls that do not always agree. Calls of active or inactive are those of the source. Unless noted, calls come from the whole dose curve; as a rule, active = well fitted curve in the direction sought with a large enough effect in the repeat runs; inconclusive = weak or mixed curves; inactive = no such curve, though single readings can be large; an effect the other way counts as inactive or inconclusive.

Key:
[1] = qHTS assay to identify small molecule antagonists of the glucocorticoid receptor (GR) signaling pathway - cell viability counter screen (AID 720693); settings: GR-bla HeLa viability, CellTiter-Glo luminescence, 18 h, with 5 nM dexamethasone present; series mostly up to 58.5 µM; note: nearly all actives have a fitted effect of over 55% in size; note: potency is the fitted concentration of half-maximal effect
[2] = qHTS assay for identifying genotoxic compounds that show differential cytotoxicity against isogenic chicken DT40 cell lines with known DNA damage response pathways - wild type cell line (AID 743012); settings: DT40 wild type chicken cells viability, CellTiter-Glo, 40 h; series mostly up to 68.4 µM; note: nearly all actives have a fitted effect of over 60% in size; note: potency is the fitted concentration of half-maximal effect
How it was run: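 CellTiter-Glo luminescence readout of viability in wild type DT40 cells after 40 h compound exposure at 37 C/5% CO2; 300 cells/well; reagent incubated 30 min at room temperature before reading.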

[3] = qHTS assay for identifying genotoxic compounds that show differential cytotoxicity against isogenic chicken DT40 cell lines with known DNA damage response pathways - Rev3 mutant cell line (AID 743014); settings: chicken DT40 Rev3-/- viability, CellTiter-Glo, 40 h; series mostly up to 68.4 µM; note: nearly all actives have a fitted effect of over 55% in size; note: potency is the fitted concentration of half-maximal effect
[4] = qHTS assay to identify small molecule antagonists of the androgen receptor (AR) signaling pathway - cell viability counter screen (AID 743033; note: nearly all actives have a fitted effect of over 45% in size; note: potency is the fitted concentration of half-maximal effect); settings: AR-bla HEK293 viability, CellTiter-Glo luminescence, 16 h; series mostly up to 58.5 µM
[5] = qHTS assay to identify small molecule antagonists of the androgen receptor (AR) signaling pathway using the MDA cell line - cell viability counter screen (AID 743041; note: nearly all actives have a fitted effect of over 45% in size); settings: MDA-kb2 viability, CellTiter-Fluor, 16 h, cells co-treated with R1881 androgen agonist; series mostly up to 70.3 µM
How it was run: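 qHTS viability read-out; MDA-kb2 AR-luc; R1881-stimulated; 16 h exposure at 37C, 0% CO2; CellTiter-Fluor, 30 min; fluorescence intensity.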

[6] = qHTS assay to identify small molecule antagonists of the thyroid receptor (TR) signaling pathway - cell viability counter screen (AID 743064); settings: GH3.TRE-Luc viability, CellTiter-Fluor, 24 h; series mostly up to 70.3 µM; note: nearly all actives have a fitted effect of over 50% in size; note: potency is the fitted concentration of half-maximal effect
How it was run: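 In rat pituitary GH3.TRE-Luc reporter cells co-exposed to compound and 1 nM T3 for 23.5 h, cytotoxicity was assessed with CellTiter-Fluor in the same wells, read by fluorescence.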

[7] = target: Estrogen receptor (Homo sapiens) (UniProt P03372); experiment: qHTS assay to identify small molecule antagonists of the estrogen receptor alpha (ER-alpha) signaling pathway (AID 743069; active = well fitted curve in the direction sought with a large enough effect in the signal ratio in the repeat runs, not every such curve was filed as active; the % refers to the signal ratio); settings: HEK293 ER-alpha-UAS-bla, beta-lactamase ratio, antagonist mode; series mostly up to 69.4 µM
Sequence of Estrogen receptor (Homo sapiens) (P03372 whole entry, looked up): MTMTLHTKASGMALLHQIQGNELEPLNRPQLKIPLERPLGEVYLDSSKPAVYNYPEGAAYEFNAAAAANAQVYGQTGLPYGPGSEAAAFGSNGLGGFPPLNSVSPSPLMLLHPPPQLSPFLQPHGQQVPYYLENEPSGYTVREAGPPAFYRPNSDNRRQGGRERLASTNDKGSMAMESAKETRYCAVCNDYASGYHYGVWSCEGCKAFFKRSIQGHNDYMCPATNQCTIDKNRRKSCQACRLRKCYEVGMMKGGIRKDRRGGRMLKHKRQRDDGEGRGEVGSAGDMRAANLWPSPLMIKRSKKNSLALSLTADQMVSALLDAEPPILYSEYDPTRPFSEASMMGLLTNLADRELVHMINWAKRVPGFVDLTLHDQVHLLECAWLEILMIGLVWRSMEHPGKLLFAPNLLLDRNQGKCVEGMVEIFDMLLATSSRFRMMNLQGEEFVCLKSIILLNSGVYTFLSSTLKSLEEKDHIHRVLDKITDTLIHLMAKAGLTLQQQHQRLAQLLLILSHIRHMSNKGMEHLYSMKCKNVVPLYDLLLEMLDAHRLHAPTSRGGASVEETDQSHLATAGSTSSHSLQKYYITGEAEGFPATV
How it was run: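 Screening used a UAS-driven beta-lactamase reporter integrated into HEK293 cells expressing ER-alpha, stimulated with 17beta-estradiol alongside test compounds over 18 hr at 37C; signal came from LiveBLAzer B/G FRET fluorescence.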

[8] = qHTS assay to identify small molecule antagonists of the estrogen receptor alpha (ER-alpha) signaling pathway - cell viability counter screen (AID 743074; calls by dose curve; note: nearly all actives have a fitted effect of over 45% in size; note: potency is the fitted concentration of half-maximal effect); settings: ERalpha-bla HEK293 viability, CellTiter-Glo luminescence, 18 h; series mostly up to 69.4 µM
[9] = target: Estrogen receptor (Homo sapiens) (UniProt P03372); experiment: qHTS assay to identify small molecule agonists of the estrogen receptor alpha (ER-alpha) signaling pathway (AID 743075; calls by dose curve); settings: HEK293 ER-alpha-UAS-bla, beta-lactamase FRET ratio, 18 h; series mostly up to 70.1 µM
[10] = target: Estrogen receptor (Homo sapiens) (UniProt P03372); experiment: qHTS assay to identify small molecule agonists of the estrogen receptor alpha (ER-alpha) signaling pathway using the BG1 cell line (AID 743079); settings: BG1Luc4E2 cells, ERE-luciferase agonist, 22 h; series mostly up to 70.3 µM; note: nearly all actives have a fitted effect of over 20% in size; note: potency is the fitted concentration of half-maximal effect
[11] = qHTS assay to identify small molecule antagonists of the estrogen receptor alpha (ER-alpha) signaling pathway using the BG1 cell line - cell viability counter screen (AID 743081); settings: BG1Luc4E2 viability, CellTiter-Fluor, 22 h; series mostly up to 70.3 µM;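 note: compound given together with 17beta-estradiol as the ER stimulus; nearly all actives have a fitted effect of over 45% in size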
Aromatase (Homo sapiens) = Aromatase (Homo sapiens) (UniProt P11511); experiment: qHTS assay to identify aromatase inhibitors (AID 743083); settings: MCF-7 aro ERE, testosterone-driven ERE luciferase, 24 h; series mostly up to 70.3 µM; note: nearly all actives have a fitted effect of over 55% in size; note: potency is the fitted concentration of half-maximal effect
Sequence of Aromatase (Homo sapiens) (P11511 whole entry, looked up): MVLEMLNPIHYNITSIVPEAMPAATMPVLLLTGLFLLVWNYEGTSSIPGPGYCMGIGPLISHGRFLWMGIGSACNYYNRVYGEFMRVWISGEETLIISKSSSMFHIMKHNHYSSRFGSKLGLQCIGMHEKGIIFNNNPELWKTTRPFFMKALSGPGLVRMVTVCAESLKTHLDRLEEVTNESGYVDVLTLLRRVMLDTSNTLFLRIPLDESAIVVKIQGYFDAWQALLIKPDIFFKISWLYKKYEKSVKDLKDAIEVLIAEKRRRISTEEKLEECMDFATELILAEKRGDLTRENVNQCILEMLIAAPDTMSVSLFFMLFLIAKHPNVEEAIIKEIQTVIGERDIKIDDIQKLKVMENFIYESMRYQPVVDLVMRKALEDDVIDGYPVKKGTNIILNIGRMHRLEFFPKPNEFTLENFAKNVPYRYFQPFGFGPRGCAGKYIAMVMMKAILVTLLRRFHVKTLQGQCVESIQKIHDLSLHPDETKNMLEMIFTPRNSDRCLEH

[12] = qHTS assay for identifying genotoxic compounds that show differential cytotoxicity against isogenic chicken DT40 cell lines with known DNA damage response pathways - Rad54/Ku70 mutant cell line (AID 743015); settings: DT40 Rad54/Ku70 mutant viability, CellTiter-Glo, 40 h; series mostly up to 66.8 µM; note: nearly all actives have a fitted effect of over 60% in size; note: potency is the fitted concentration of half-maximal effect
[13] = target: Androgen receptor (Homo sapiens) (UniProt P10275); experiment: qHTS assay to identify small molecule antagonists of the androgen receptor (AR) signaling pathway (AID 743035; active = well fitted inhibition curve with a large enough effect in the signal ratio in the repeat runs, not every such curve was filed as active; the % refers to the signal ratio); settings: HEK293 AR-UAS-bla, R1881-stimulated, beta-lactamase FRET, 16 h; series mostly up to 58.5 µM
Sequence of Androgen receptor (Homo sapiens) (P10275 whole entry, looked up): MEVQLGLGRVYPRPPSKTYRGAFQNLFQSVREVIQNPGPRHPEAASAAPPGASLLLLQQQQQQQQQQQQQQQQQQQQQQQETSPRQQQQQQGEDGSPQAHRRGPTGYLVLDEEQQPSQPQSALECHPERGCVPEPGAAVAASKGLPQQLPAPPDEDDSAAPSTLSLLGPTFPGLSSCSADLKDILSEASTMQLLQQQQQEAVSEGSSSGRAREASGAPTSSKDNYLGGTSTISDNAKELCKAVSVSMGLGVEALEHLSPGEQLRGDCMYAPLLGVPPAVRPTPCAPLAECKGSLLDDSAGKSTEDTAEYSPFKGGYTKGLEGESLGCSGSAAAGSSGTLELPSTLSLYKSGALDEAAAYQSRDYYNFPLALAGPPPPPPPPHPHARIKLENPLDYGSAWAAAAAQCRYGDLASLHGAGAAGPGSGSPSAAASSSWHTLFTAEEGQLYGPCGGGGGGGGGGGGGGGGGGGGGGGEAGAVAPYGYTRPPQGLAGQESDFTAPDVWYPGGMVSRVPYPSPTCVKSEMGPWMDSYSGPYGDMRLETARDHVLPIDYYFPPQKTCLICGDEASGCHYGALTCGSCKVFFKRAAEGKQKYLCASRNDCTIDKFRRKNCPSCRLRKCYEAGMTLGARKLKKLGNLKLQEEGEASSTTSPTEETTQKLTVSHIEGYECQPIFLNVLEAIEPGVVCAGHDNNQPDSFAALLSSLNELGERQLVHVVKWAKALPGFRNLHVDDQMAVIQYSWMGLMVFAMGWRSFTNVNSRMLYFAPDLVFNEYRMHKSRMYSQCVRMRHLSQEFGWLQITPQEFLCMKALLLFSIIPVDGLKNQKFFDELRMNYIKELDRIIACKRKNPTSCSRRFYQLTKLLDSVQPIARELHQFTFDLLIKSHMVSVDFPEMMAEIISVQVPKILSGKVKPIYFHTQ
How it was run: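 AR-bla HEK293 reporter cells; 4 h settle at 37C/5% CO2; compound + R1881 agonist, 16 h at 37C; LiveBLAzer B/G FRET substrate 2 h RT; fluorescence intensity read. qHTS format.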

[14] = target: Androgen receptor (Homo sapiens) (UniProt P10275); experiment: qHTS assay to identify small molecule agonists of the androgen receptor (AR) signaling pathway using the MDA cell line (AID 743040; note: nearly all actives have a fitted effect of over 20% in size); settings: MDA-kb2 AR-luc cells, MMTV luciferase, 16 h; activity change: at 70.3 µM (top of the series), stronger effect = higher value
How it was run: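 Agonist activity is measured as luciferase luminescence in human MDA-kb2 cells whose MMTV reporter responds to both AR and GR. Compounds in DMSO incubate 16 h at 37C, 0% CO2, and ONE-Glo is read after 30 min.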

[15] = target: Androgen receptor (Homo sapiens) (UniProt P10275); experiment: qHTS assay to identify small molecule antagonists of the androgen receptor (AR) signaling pathway using the MDA cell line (AID 743042; note: nearly all actives have a fitted effect of over 55% in size); settings: MDA-kb2 AR-luc, MMTV luciferase, R1881 antagonist, 16 h; series mostly up to 70.3 µM
How it was run: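 MDA-kb2 cells (human breast carcinoma, stably carrying an MMTV-luciferase reporter responsive to AR and GR) were plated at 3,000 cells/well and preincubated 5 hr at 37C, then given compound plus R1881 agonist for 16 h. ONE-Glo luminescence was read.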

[16] = qHTS assay to identify small molecule antagonists of the thyroid receptor (TR) signaling pathway (AID 743065); settings: GH3.TRE-Luc, T3-stimulated luciferase inhibition, 23.5 h; series mostly up to 70.3 µM; note: nearly all actives have a fitted effect of over 55% in size; note: potency is the fitted concentration of half-maximal effect
How it was run: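 GH3.TRE-Luc rat pituitary cells carrying two TR response elements driving luciferase were plated for 4 h, given compound plus 1 nM T3 (final), and incubated 23.5 h at 37 C. ONE-Glo luminescence measured reporter inhibition; CellTiter-Fluor fluorescence tracked cytotoxicity.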

[17] = test system: thyroid hormone receptor (rat, GH3 cells); experiment: qHTS assay to identify small molecule agonists of the thyroid receptor (TR) signaling pathway (AID 743066; calls by dose curve); settings: GH3.TRE-Luc cells, TR agonist luciferase, 24 h; series mostly up to 83.9 µM
[18] = qHTS assay to identify small molecule antagonists of the estrogen receptor alpha (ER-alpha) signaling pathway using the BG1 cell line (AID 743080; calls by dose curve;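 note: BG1 cells stimulated with 17beta-estradiol alongside compound; nearly all actives have a fitted effect of over 25% in size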); settings: BG1Luc4E2 ERE-luciferase antagonist mode, luminescence; series mostly up to 70.3 µM
How it was run: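 BG1-Luc-4E2 cells (endogenous full-length ER-alpha, stable 4×ERE-luciferase) were starved 5 days in phenol-red-free medium with 10% charcoal-stripped FBS, plated 24 h, then given compound plus 17beta-estradiol for 21.5 h at 37 C; ONE-Glo luminescence read after 30 min.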

[19] = qHTS assay to identify aromatase inhibitors - cell viability counter screen (AID 743084); settings: MCF-7 aro ERE viability, CellTiter-Fluor, 24 h; series mostly up to 70.3 µM; note: potency is the fitted concentration of half-maximal effect

Row | Structure (SMILES) | Potency [1] | Potency [2] | Potency [3] | Potency [4] | Potency [5] | Potency [6] | Potency [7] | Potency [8] | Potency [9] | Potency [10] | Potency [11] | Potency (Aromatase (Homo sapiens)) | Potency [12] | Potency [13] | Potency [14] | Potency [15] | Potency [16] | Potency [17] | Potency [18] | Potency [19]
1 | O=S(=O)(Cl)Cl | inactive | inactive | inactive | inactive | inactive | inactive | inactive | inactive | inactive | inactive | inactive | inactive | – | – | – | – | – | – | – | –
2 | CC(C)(C)NCC(O)c1cc(Cl)c(N)c(C(F)(F)F)c1 (stereo not given) | inactive | inactive | – | inactive | inactive | – | – | inactive | inactive | inactive | – | inactive | inactive | inactive | inactive | inactive | inactive | inactive | inactive | –
3 | C=CCOCC1CO1 (stereo not given) | inactive | inactive | inactive | inactive | inactive | inactive | – | inactive | inactive | inactive | inactive | inactive | – | – | – | – | inactive | inactive | – | inactive
4 | CCOP(=O)(O)C(N)=O | inactive | inactive | inactive | inactive | inactive | inactive | inactive | inactive | inactive | inactive | inactive | inactive | – | – | – | – | inactive | inactive | – | inactive
5 | NP(N)(=O)NC(=O)c1ccc(F)cc1 | inactive | inactive | inactive | inactive | inactive | inactive | – | inactive | inactive | – | inactive | inactive | – | – | inactive | inactive | inactive | inactive | inactive | inactive
6 | OC[P+](CO)(CO)CO | inactive | inactive | inactive | inactive | inactive | inactive | – | inactive | – | – | inactive | inactive | – | – | – | – | inactive | inactive | inactive | 61.8 µM (active) and inactive
7 | CCCCCCCCCCCC[N+](C)(C)CCOc1ccccc1 | 17.4 µM (active) | 1.88 µM (active) and 6.11 µM (active) | 2.37 µM (active) and 3.86 µM (active) | 23.9 µM (active) and 15.5 µM (active) | – | 13.3 µM (active) and 9.69 µM (active) | – | 19 µM (active) and 17.4 µM (active) | inactive | – | inactive | 21.1 µM (active) and 19.3 µM (active) | 2.66 µM (active) and 6.11 µM (active) | – | – | – | 10.6 µM (active) and 9.69 µM (active) | inactive | inactive | 26.6 µM (active) and 27.3 µM (active)
8 | CC(C)c1ccc(OP(=O)(Oc2ccc(C(C)C)cc2)Oc2ccc(C(C)C)cc2)cc1 | inactive | – | 61.6 µM (active) and 27.3 µM (active) | inactive | – | 54.9 µM (active) and 68.6 µM (active) and 30.6 µM (active) | – | inactive | inactive | 2.75 µM (active) and 6.85 µM (active) | inactive | inactive | – | – | – | – | 54.9 µM (active) and 54.5 µM (active) and 30.6 µM (active) | inactive | inactive | inactive
9 | Nc1cccc2ccccc12 | inactive | – | – | inactive | inactive | inactive | inactive | – | inactive | inactive | inactive | inactive | – | – | – | – | inactive | inactive | inactive | inactive
10 | CC(=O)OC(c1ccccc1)C(Cl)(Cl)Cl (stereo not given) | inactive | – | inactive | – | inactive | inactive | inactive | inactive | inactive | – | inactive | – | – | – | – | – | inactive | inactive | – | inactive
11 | CC(C)(C)CC(C)(C)c1ccc(O)cc1 | – | 23.7 µM (active) and 12.2 µM (active) | 11.9 µM (active) and 19.3 µM (active) | inactive | – | 23.7 µM (active) and 25 µM (active) | – | 43.6 µM (active) | – | – | inactive | – | 27.3 µM (active) | – | inactive | inactive | 26.6 µM (active) and 21.7 µM (active) | – | – | inactive and 30.6 µM (active)
12 | O=C(NC(=O)c1cc(F)c(F)cc1Cl)Nc1cc(F)ccc1N1CCC(C(=O)O)CC1 | inactive | – | inactive | inactive | inactive | inactive | – | inactive | inactive | inactive | inactive | inactive | inactive | – | – | – | – | – | inactive | inactive
13 | CN(C)C(=O)Nc1cccc(OC(=O)NC(C)(C)C)c1 | inactive | inactive | – | inactive | inactive | inactive | inactive | inactive | inactive | inactive | inactive | inactive | inactive | – | – | – | – | inactive | – | inactive
14 | CCCC[N+]1(C)[C@@H]2CC(OC(=O)[C@H](CO)c3ccccc3)C[C@H]1[C@@H]1O[C@@H]12 (stereo not given in full) | inactive | – | inactive | – | inactive | inactive | inactive | inactive | inactive | inactive | inactive | inactive | inactive | – | – | – | inactive | inactive | inactive | inactive
15 | O=C(N/N=C/c1ccc([N+](=O)[O-])o1)c1cc([N+](=O)[O-])cc([N+](=O)[O-])c1O | inactive | inactive | – | – | – | – | – | inactive | – | – | – | inactive | – | – | – | – | inactive | inactive | – | –
